# Results taken from ChEMBL document CHEMBL4888484, “Replenishing the malaria drug discovery pipeline: Screening and hit evaluation of the MMV Hit Generation Library 1 (HGL1) against asexual blood stage Plasmodium falciparum ,using a nano luciferase reporter read-out” (2022).
# About 540 (0.36%) of roughly 150,000 compounds showed an effect of 50% or more. Many of the other results were omitted from the sample, so strong results are more common in it than they were.
# Test system: Plasmodium falciparum
# Test: Primary screen in NF54 nanoGlo assay, in single point, at 2uM, 72h; a lower Z score goes with more inhibition
# Assay type: functional, Erythrocyte
# Conditions: timepoint 72 hour
Structure (SMILES),% Inhibition [%],Z score
O=C1NCCN1CCN1CCc2[nH]ncc2C1,-10,1.34
CCc1nc(O)c(C(=O)N2CCOc3cc(F)c(F)cc32)cc1C,-5,0.67
O=C(NCCN1C(=O)COC1=O)c1cccs1,12,-2.12
CC(C)(C)n1nc2nc(NCCN3CCCCC3)nc(-c3ccc(F)c(Cl)c3)c2c1N,75,-7.01
Cc1cc(O)nc([C@H](C)N(C)CC2CCOCC2)n1,-12,1.59
COCCNC(=O)[C@@H](C)[C@@H]1CC[C@@]2(C)CC[C@H](NC(=O)CC(C)(C)C)[C@@H](C)[C@@H]2[C@H]1O,31,-3.58
COc1ccc(F)c(-c2cc(N)nc(N(C)C)n2)c1,-15,2.16
CC=Cc1ccc(OCC(=O)Nc2cccc(NC(=O)Nc3ccccc3)c2)c(OC)c1,-7,0.59
CNc1nc(NCCc2ccccc2)nc2ccccc12,83,-8.48
CN1C(=O)[C@@H]2CC[C@H]1CN(C1CCN(c3ncc4ccc(F)cc4n3)CC1)C2,3,-0.38
CCc1nc2ccccc2c(C(=O)N2CCN(c3cc(OC)ncn3)CC2)c1C,-13,1.69
OCCN(CCO)c1ccc2ccccc2c1,7,-0.86
O=C(O)c1ccc2c(NC3CCCC3)ncnc2c1,-5,0.71
O=C(NCCc1nccs1)c1n[nH]c2c1CCc1ccccc1-2,-9,1.37
Cn1nnc(CNC[C@H](O)c2ccc(Cl)c(Cl)c2)n1,5,-1.08
Cc1nn(C)cc1CN(Cc1ccncc1)C1CCCCC1,8,-1.12
Cc1cc(=O)n(CC(=O)N2CCCC[C@@H]2CCc2ccccc2)nc1C,-18,3.31
CC1CC(C(=O)Nc2[nH]c(=O)ncc2F)CC(C)(C)C1 (stereo unspecified),92,-13.24
O=C(NC1CC1C1CCCCC1)N1CCS(=O)(=O)CC1 (stereo unspecified),77,-9.17
Cc1cc(C)n(Cc2c(C(=O)NCc3ccc(N(C)C)cc3)noc2C)n1,-13,1.35
CC(=O)c1cccc(NC(=O)N2CCCCCCC2)c1,2,-0.33
C=C(C)C(=O)Nc1ccc(Cc2ccc(NC(=O)C(=C)C)c(O)c2)cc1O,0,-0.04
Cc1cc(C)cc(NC(=O)C23CCC(C)(C(=O)C2=O)C3(C)C)c1 (stereo unspecified),9,-1.39
